Bioassay records: PubChem BioAssay, several laboratories
The list is not random: actives were taken first. Their share in the collection is about 0.71%.
sdo1 growth: sdo1-depleted yeast growth rescue; S. cerevisiae sdo1-depleted JHY4D growth rescue, OD600 30 h; active compounds read high; pdr5 snq2 efflux-pump mutant strain; z-score at 10 µM; 0.21% of 140,000 active;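 active means z-score above 3 at both the 24 hr and the 30 hr optical density reads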
Phagocyt inh: inhibitors of macrophage phagocytosis; J774A.1 macrophage IgG-bead phagocytosis, imaging; inhibition, % at 5 µM; 0.07% of 110,000 active;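 active means inhibition above the mean of the plate negative controls plus 5 SD, cut at about 13% in these data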;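 further: phagocytic index as fraction of beads internalized from green versus red external bead signal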
CD11b adhes enh: CD11b/CD18-fibrinogen binding enhancement. activation, % at 10 µM. 0.07% of 93,000 active. K562 CD11b/CD18 adhesion to fibrinogen, ATPlite luminescence. AID 1499;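 active means 10 µM primary screen giving 50% or more activity, confirmed by 40% or more on retest at that dose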
Target sequence (P05107 whole entry, looked up, other chains not shown): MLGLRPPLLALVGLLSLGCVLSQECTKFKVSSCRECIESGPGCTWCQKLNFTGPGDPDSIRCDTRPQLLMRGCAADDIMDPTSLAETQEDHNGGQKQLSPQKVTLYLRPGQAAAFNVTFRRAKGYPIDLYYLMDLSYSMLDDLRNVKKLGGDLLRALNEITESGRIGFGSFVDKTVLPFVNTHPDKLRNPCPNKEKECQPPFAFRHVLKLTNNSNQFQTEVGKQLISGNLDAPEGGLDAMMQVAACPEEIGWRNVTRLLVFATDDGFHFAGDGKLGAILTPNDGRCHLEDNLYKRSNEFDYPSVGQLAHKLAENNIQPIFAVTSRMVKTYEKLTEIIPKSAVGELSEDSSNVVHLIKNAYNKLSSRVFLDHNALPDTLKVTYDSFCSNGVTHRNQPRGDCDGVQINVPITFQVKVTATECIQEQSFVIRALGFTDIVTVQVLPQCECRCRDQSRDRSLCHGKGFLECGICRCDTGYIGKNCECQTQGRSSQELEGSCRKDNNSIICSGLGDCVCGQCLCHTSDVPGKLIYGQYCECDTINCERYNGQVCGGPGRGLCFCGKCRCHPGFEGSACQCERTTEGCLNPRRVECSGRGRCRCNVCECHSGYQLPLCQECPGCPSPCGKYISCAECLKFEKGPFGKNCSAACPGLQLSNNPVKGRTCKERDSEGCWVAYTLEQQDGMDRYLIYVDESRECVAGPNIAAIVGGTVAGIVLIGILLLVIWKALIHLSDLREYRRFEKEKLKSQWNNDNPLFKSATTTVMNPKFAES
Mac1 fbg inh: blocks human CD11b/CD18 adhesion to fibrinogen | AID 1497 | inhibition, % at 10 µM | P05107+P11215 | K562 CD11b/CD18 adhesion to fibrinogen, ATPlite luminescence; Mn2+ added to activate the integrin | 0.54% of 93,000 active;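 active means primary inhibition of 50% or more at 10 µM, then 40% or more on retest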
Large screens that a line does not name were inactive; [ ] = remark or other dose.

NC(=O)c1ccc[n+](Cc2cccc3ccccc23)c1	none (no result: CD11b adhes enh, Mac1 fbg inh)
S=C(NCCc1ccccc1)NC1CCCCCC1	none
CC1=CC(C)(C)N2C(=O)C3(SCC(=O)N3c3ccc(F)cc3)c3cc(C)cc1c32 (centres undefined)	none
Cc1ccccc1-c1noc(-c2ccc(Cl)cc2)n1	none (no result: Phagocyt inh, CD11b adhes enh, Mac1 fbg inh)
CCc1cc(/C(Cc2ccc3ccccc3n2)=N\O)c(O)cc1O	Mac1 fbg inh 60
Cc1ccccc1C(=O)O/N=C/c1c(N2CCOCC2)n(C)c2ccccc12	Phagocyt inh 23[artifact]
O=C(COC(=O)C1(c2ccc(F)cc2)CCCC1)NC1CC1	none
COC(=O)c1c(NC(=S)Nc2ccc(F)cc2[N+](=O)[O-])sc2c1CCCCC2	Mac1 fbg inh 85.9
CC(C)(C)SCCNC(=O)c1ccc(Cl)c([N+](=O)[O-])c1	none (no result: CD11b adhes enh, Mac1 fbg inh)
COc1ccccc1OCc1ccc(C(=O)N2N=C(C(F)F)CC2(O)C(F)F)o1 (centres undefined)	Mac1 fbg inh 82
CCCCn1c(CN2CCN(c3ccccc3)CC2)nc2c1c(=O)n(C)c(=O)n2C	Mac1 fbg inh 65
c1ccc(-c2ncc(CSc3nncn3-c3ccccc3)s2)cc1	none (no result: Phagocyt inh)
CN(CC(=O)Nc1ccc(Cl)cc1)c1ccc(S(=O)(=O)N2CCCCC2)cc1[N+](=O)[O-]	none (no result: CD11b adhes enh, Mac1 fbg inh)
Cc1ccc(OCCSCc2nc3ccccc3[nH]2)cc1	none (no result: Phagocyt inh, CD11b adhes enh, Mac1 fbg inh)
CCc1nnc(NC(=O)c2sc3nc4cc(C)ccc4cc3c2N)s1	CD11b adhes enh 100.3
COc1ccc(C(=O)NC(=S)NCc2ccc(-c3nc4ccccc4o3)cc2)cc1OC	none
Cc1cc(F)ccc1S(=O)(=O)Nc1ccccc1C(=O)Nc1ccccc1N1CCOCC1	none (no result: Phagocyt inh, CD11b adhes enh, Mac1 fbg inh)
CCc1cc(C(=O)COc2ccccc2F)c(O)cc1O	Mac1 fbg inh 84.0
c1ccc(-c2ccc(-c3nc(-c4ccccn4)no3)cc2)cc1	none
CCCc1cc(C(=O)Cc2ccc(F)cc2)c(O)cc1O	Mac1 fbg inh 94.8
C=CCNC(=S)NNC(=O)c1ccc(OCC)cc1	none
Cc1cc(C(=O)CSc2n[nH]c(-c3ccccc3F)n2)c(C)n1Cc1cccs1	none
Cc1ncoc1C(=O)Nc1cccc(Cl)c1C	none (no result: CD11b adhes enh, Mac1 fbg inh)
C/C(=N\NC(=O)c1ccccc1)c1ccc(C)c([N+](=O)[O-])c1	none
Cc1nc(NS(=O)(=O)c2ccc(Br)cc2)c2c3c(sc2n1)CCC3	Mac1 fbg inh 92.7 (no result: Phagocyt inh)
Cc1ccccc1N1CCN(Cc2cccc(C(=O)O)c2)CC1	none
Cc1ccc(-n2nc3ccc(NC(=O)c4ccc5c(c4)OCO5)cc3n2)cc1	CD11b adhes enh 139
COc1ccc(OC)c(-c2cc(C(=O)Nc3sc4c(c3C#N)CCC(C)C4)c3ccccc3n2)c1 (centres undefined)	CD11b adhes enh 93
S=C(Nc1ccccc1)N1N=CCC1c1ccccc1 (centres undefined)	Mac1 fbg inh 72
N#CC1=C(N)SC(N)=C(C#N)C1CCC1CCCCC1	Mac1 fbg inh 101
Cc1sc2ncnc(NCCc3ccc(S(N)(=O)=O)cc3)c2c1C	Mac1 fbg inh 51.4
Cc1cccc(NC(=O)CSc2nnc(CNC(=O)c3ccc(S(=O)(=O)N(C)C)cc3)n2-c2cccc(C)c2)c1	none (no result: CD11b adhes enh, Mac1 fbg inh)
Cc1ccc(-c2nc(-c3ccccn3)no2)cc1	Mac1 fbg inh 91.1
CCc1cc(C(=O)Cc2ccc(F)cc2)c(O)cc1O	Mac1 fbg inh 102.8
O=C(O)CNc1nc(Cl)ccc1[N+](=O)[O-]	none (no result: Phagocyt inh, CD11b adhes enh, Mac1 fbg inh)
O=S(=O)(NCCO)c1cccc2cccnc12	Phagocyt inh 50[artifact]
C=CCNc1nc(-c2c(C)nc3sccn23)cs1	none (no result: Phagocyt inh, CD11b adhes enh, Mac1 fbg inh)
COc1ccc(C(=O)NCC(=O)NCC(=O)OCC(=O)C(C)(C)C)cc1	none (no result: CD11b adhes enh, Mac1 fbg inh)
O=C(O)CC(c1ccc(Cl)cc1)n1cccc1 (centres undefined)	none (no result: Phagocyt inh, CD11b adhes enh, Mac1 fbg inh)
COc1ccc(N2CCN(CCCn3c(=S)[nH]c4ncccc4c3=O)CC2)cc1	Mac1 fbg inh 62.1
CSc1nsc(SC)c1C(=O)N1CCN(S(=O)(=O)c2ccc(C)cc2)C1C(C)C (centres undefined)	none (no result: Phagocyt inh, CD11b adhes enh, Mac1 fbg inh)
Cc1nnc(SCc2cnc(-c3ccc(C(C)C)cc3)s2)n1C	Mac1 fbg inh 70
CCOc1ccc2c(c1)-c1c(ssc1=S)C(C)(C)N2C(=O)c1ccco1	Phagocyt inh 91[artifact] (no result: CD11b adhes enh, Mac1 fbg inh)
COC(=O)Cc1ccc(NC(=O)c2ccc(C(C)(C)C)cc2)cc1	Mac1 fbg inh 59
COc1ccc(NC(=S)NC(NC(=O)c2ccc(Cl)cc2Cl)C(Cl)(Cl)Cl)c([N+](=O)[O-])c1 (centres undefined)	Mac1 fbg inh 82.6
COc1ccc(NC(=O)CSc2nc3ccccc3c(=O)n2CCCN2CCCCC2)c(OC)c1	none
Cc1ccc(Cn2c(Sc3ncccn3)nc3c2c(=O)[nH]c(=O)n3C)cc1	none
CCCCOc1ccc(C(C)NC(=O)C2CCCN(S(=O)(=O)CCC)C2)cc1 (centres undefined)	none (no result: CD11b adhes enh, Mac1 fbg inh)
